Results as given in PubChem BioAssay (NCI).
Compounds without any hit were thinned out: in the full panel of roughly 83,000, 20% have a hit.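 The test compound was applied at a single concentration to cells in 96-well plates for 48 hours, and percent growth was recorded.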 Calls of active or inactive are those of the source. How the source made its calls: active means growth percent below 10; inactive means the rest.

Key:
Test in all cases: NCI-60 one-dose screen, 48 h (100 = growth as untreated, 0 = no growth, -100 = all killed)
Settings in all cases: 10 µM unless noted
DU-145 prostate = tested on: DU-145 prostate
K-562 leukemia = tested on: K-562 leukemia
MALME-3M melanoma = tested on: MALME-3M melanoma
MDA-MB-231 breast = tested on: MDA-MB-231 breast
RXF 393 renal = tested on: RXF 393 renal
SF-268 CNS = tested on: SF-268 CNS
SF-295 CNS = tested on: SF-295 CNS
UACC-257 melanoma = tested on: UACC-257 melanoma
M14 melanoma = tested on: M14 melanoma
HT29 colon = tested on: HT29 colon
SNB-75 CNS = tested on: SNB-75 CNS
SNB-19 CNS = tested on: SNB-19 CNS
U251 CNS = tested on: U251 CNS
PC-3 prostate = tested on: PC-3 prostate
UACC-62 melanoma = tested on: UACC-62 melanoma
LOX IMVI melanoma = tested on: LOX IMVI melanoma
SK-MEL-28 melanoma = tested on: SK-MEL-28 melanoma
SK-MEL-5 melanoma = tested on: SK-MEL-5 melanoma
SF-539 CNS = tested on: SF-539 CNS
HCT-15 colon = tested on: HCT-15 colon

Measured: growth

CC/C(Cc1ccccc1)=C(/c1ccc(O)cc1)c1ccc(OCCN2CCCC2)cc1
active: DU-145 prostate -18.6% | K-562 leukemia -10.1% | MALME-3M melanoma -72.5% | MDA-MB-231 breast -60.8% | RXF 393 renal -65% | SF-268 CNS 9.94% | SF-295 CNS -63.1% | UACC-257 melanoma -65.8% | M14 melanoma -70.5% | HT29 colon -57% | SNB-75 CNS -22.6% | SNB-19 CNS 0.126% | U251 CNS -89.1% | PC-3 prostate -32.2% | UACC-62 melanoma -77.7% | LOX IMVI melanoma -100% | SK-MEL-28 melanoma -84.5%

COc1ccccc1-c1ccc2c(N)c(C(=O)c3ccc4c(c3)OCO4)sc2n1
inactive: DU-145 prostate 90.5% | K-562 leukemia 14.4% | MALME-3M melanoma 48.2% | MDA-MB-231 breast 51.8% | RXF 393 renal 75.3% | SF-268 CNS 84.3% | SF-295 CNS 63.9% | UACC-257 melanoma 81.4% | M14 melanoma 46.6% | HT29 colon 47% | SNB-19 CNS 82.1% | U251 CNS 63.7% | SK-MEL-5 melanoma 56.6% | UACC-62 melanoma 42% | LOX IMVI melanoma 58% | SK-MEL-28 melanoma 71.3%

O=C1/C(=C/c2ccc(Cl)cc2Cl)CN(S(=O)(=O)c2ccccc2)C/C1=C\c1ccc(Cl)cc1Cl
inactive: MALME-3M melanoma 36.8% | M14 melanoma 20.5% | SNB-75 CNS 27.8% | SNB-19 CNS 39.1% | SK-MEL-5 melanoma 47.5% | SK-MEL-28 melanoma 34.4%
active: DU-145 prostate 9.52% | K-562 leukemia 0.787% | MDA-MB-231 breast -23.2% | RXF 393 renal -87% | SF-268 CNS 4.96% | SF-539 CNS -54.1% | HCT-15 colon -14.7% | HT29 colon -27.5% | PC-3 prostate 6.14% | UACC-62 melanoma 2.57% | LOX IMVI melanoma -58.7%

COc1cc(C2CC(=O)c3c(C)nn(-c4nc5ccccc5[nH]4)c3C2)cc(OC)c1OC (centres undefined)
inactive: DU-145 prostate 85% | K-562 leukemia 71.7% | MALME-3M melanoma 75.1% | MDA-MB-231 breast 29.5% | RXF 393 renal 30.3% | SF-295 CNS 64.7% | UACC-257 melanoma 98.7% | HCT-15 colon 87% | HT29 colon 74.2% | SNB-19 CNS 71.8% | U251 CNS 30% | PC-3 prostate 72.2% | SK-MEL-5 melanoma 87.1% | UACC-62 melanoma 90.8% | SK-MEL-28 melanoma 86.5%
active: SF-268 CNS 7.82% | SNB-75 CNS -24.8%

CC/C=C\C[C@H](O)C/C=C1/C(=O)C=C[C@@H]1C/C=C\CCCC(=O)NC
active: K-562 leukemia 0.291% | MALME-3M melanoma -27.9% | RXF 393 renal -79.1% | SF-295 CNS 8.54% | UACC-257 melanoma -19% | M14 melanoma 6.09% | HT29 colon 0.814% | U251 CNS -8.98% | SK-MEL-5 melanoma -94.5% | UACC-62 melanoma -45.3% | LOX IMVI melanoma -72.2% | SK-MEL-28 melanoma -17.1%
inactive: DU-145 prostate 15% | MDA-MB-231 breast 26.5% | SF-268 CNS 27.7% | SNB-75 CNS 62.5% | SNB-19 CNS 22.5% | PC-3 prostate 13.6%

CCCCCCCCOC(=O)CC[C@@H](C)[C@H]1CC[C@H]2[C@@H]3[C@H](OC(=O)CCN)C[C@@H]4C[C@H](OC(=O)CCN)CC[C@]4(C)[C@H]3C[C@H](OC(=O)CCN)[C@]12C
inactive: DU-145 prostate 74.4% | MALME-3M melanoma 67.8% | MDA-MB-231 breast 69.3% | RXF 393 renal 109% | SF-268 CNS 69.7% | SF-539 CNS 56.3% | M14 melanoma 84.4% | HCT-15 colon 102% | HT29 colon 39.6% | SNB-75 CNS 63.9% | SNB-19 CNS 116% | PC-3 prostate 87.3% | SK-MEL-5 melanoma 97% | UACC-62 melanoma 104% | LOX IMVI melanoma 63.2% | SK-MEL-28 melanoma 58.4%
active: K-562 leukemia -74.5%

COc1ccc(CNc2nccnn2)cc1
inactive: DU-145 prostate 112% | K-562 leukemia 96.2% | MALME-3M melanoma 100% | MDA-MB-231 breast 106% | RXF 393 renal 88.1% | SF-268 CNS 103% | SF-295 CNS 101% | UACC-257 melanoma 107% | M14 melanoma 96% | HT29 colon 97.8% | SNB-75 CNS 85.6% | SNB-19 CNS 102% | U251 CNS 94.9% | PC-3 prostate 101% | SK-MEL-5 melanoma 101% | UACC-62 melanoma 93.4% | LOX IMVI melanoma 105% | SK-MEL-28 melanoma 97.7%

COc1ccc2nc3cc(Cl)ccc3c(N3CCN(c4nccc(Nc5ccc(Cl)cc5)n4)CC3)c2c1
inactive: DU-145 prostate 75.5% | K-562 leukemia 10.8% | MALME-3M melanoma 120% | MDA-MB-231 breast 60.3% | RXF 393 renal 53.1% | SF-268 CNS 53.7% | SF-295 CNS 84.1% | UACC-257 melanoma 88.7% | HCT-15 colon 56.5% | HT29 colon 69.7% | SNB-75 CNS 51.4% | SNB-19 CNS 92% | U251 CNS 62.1% | PC-3 prostate 40.3% | SK-MEL-5 melanoma 86.7% | UACC-62 melanoma 81.6% | LOX IMVI melanoma 61.9% | SK-MEL-28 melanoma 81.8%

CCCCCCCCCCCCCCCC[N+]1(CC)CCCC1
inactive: HCT-15 colon 22.8%
active: DU-145 prostate -92.2% | K-562 leukemia -34.9% | MALME-3M melanoma -49.9% | MDA-MB-231 breast -61.6% | SF-268 CNS -57% | SF-295 CNS -70.1% | SF-539 CNS -28.4% | UACC-257 melanoma -46% | M14 melanoma -45% | HT29 colon -65.7% | SNB-75 CNS -37% | SNB-19 CNS -53.9% | PC-3 prostate -77.6% | SK-MEL-5 melanoma -83.6% | UACC-62 melanoma -78.3% | LOX IMVI melanoma -64.1% | SK-MEL-28 melanoma -38.6%

C=C(CN1CCN(c2cccc(C(F)(F)F)n2)CC1)c1ccc(C(=O)Nc2ccccc2N)cc1
active: DU-145 prostate -23.7% | K-562 leukemia 3.45% | RXF 393 renal -19.5% | SF-295 CNS 8.13% | SF-539 CNS 6.53% | HT29 colon -23.3% | SNB-75 CNS 7.18% | SK-MEL-5 melanoma -62.2% | LOX IMVI melanoma 8.1%
inactive: MALME-3M melanoma 20% | MDA-MB-231 breast 33.5% | UACC-257 melanoma 16.6% | M14 melanoma 18.5% | HCT-15 colon 12.9% | U251 CNS 23.1% | PC-3 prostate 22.6% | UACC-62 melanoma 26.9%

COc1cccc2c1C(=O)c1c(O)c3c(c(O)c1C2=O)C[C@@](O)(/C(C)=N/NC(=O)c1ccc(Cl)cc1)C[C@@H]3OC1CC(N)C(O)C(C)O1 (some centres undefined)
active: DU-145 prostate -0.501% | K-562 leukemia -19.5% | MALME-3M melanoma -74.6% | MDA-MB-231 breast -1.48% | SF-268 CNS -54.8% | SF-295 CNS -60.4% | SF-539 CNS -45.5% | UACC-257 melanoma -57.1% | M14 melanoma -60% | HT29 colon -42.6% | SNB-75 CNS -84.3% | SNB-19 CNS 5.54% | PC-3 prostate -36.5% | SK-MEL-5 melanoma -45.2% | UACC-62 melanoma -72.8% | LOX IMVI melanoma -44.6% | SK-MEL-28 melanoma -32.3%
inactive: HCT-15 colon 16.4%

CCCCCC(=O)N(CCCC)CCCC
inactive: DU-145 prostate 120% | K-562 leukemia 94.8% | MALME-3M melanoma 96.8% | MDA-MB-231 breast 99.7% | SF-268 CNS 115% | SF-295 CNS 88.2% | SF-539 CNS 97.4% | UACC-257 melanoma 92.1% | M14 melanoma 104% | HCT-15 colon 96.8% | HT29 colon 111% | SNB-75 CNS 86.5% | SNB-19 CNS 92.9% | PC-3 prostate 99.8% | SK-MEL-5 melanoma 98.6% | UACC-62 melanoma 94.2% | LOX IMVI melanoma 110% | SK-MEL-28 melanoma 104%

COc1cc(-c2cc(-c3nc4ccc(Cl)cc4[nH]3)[nH]n2)cc(OC)c1OC
inactive: DU-145 prostate 57.8% | K-562 leukemia 43.2% | MALME-3M melanoma 50.4% | MDA-MB-231 breast 81.1% | RXF 393 renal 46.6% | SF-268 CNS 81.7% | UACC-257 melanoma 62.9% | M14 melanoma 38.1% | HCT-15 colon 51.9% | HT29 colon 71.7% | SNB-75 CNS 68.4% | SNB-19 CNS 85% | U251 CNS 69.7% | PC-3 prostate 26.1% | UACC-62 melanoma 37.1% | LOX IMVI melanoma 34% | SK-MEL-28 melanoma 60.1%
active: SK-MEL-5 melanoma -5.65%

Cc1sc2nc3[nH]/c(=C\c4ccc(Cl)cc4)c(=O)n3c(=O)c2c1C
inactive: DU-145 prostate 109% | K-562 leukemia 101% | MALME-3M melanoma 102% | MDA-MB-231 breast 111% | RXF 393 renal 99.5% | SF-268 CNS 102% | SF-539 CNS 103% | M14 melanoma 103% | HCT-15 colon 96.5% | HT29 colon 96.1% | SNB-19 CNS 101% | PC-3 prostate 97.3% | SK-MEL-5 melanoma 99.4% | UACC-62 melanoma 99.2% | LOX IMVI melanoma 103% | SK-MEL-28 melanoma 99.8%

CCOC(=O)c1nc(Nc2cc(C)[nH]n2)c2ccccc2n1
inactive: DU-145 prostate 109% | K-562 leukemia 99.9% | MALME-3M melanoma 116% | MDA-MB-231 breast 108% | SF-268 CNS 101% | SF-295 CNS 107% | SF-539 CNS 95.5% | UACC-257 melanoma 106% | M14 melanoma 80.9% | HCT-15 colon 73.4% | HT29 colon 103% | SNB-75 CNS 16.9% | SNB-19 CNS 115% | PC-3 prostate 93.3% | SK-MEL-5 melanoma 105% | UACC-62 melanoma 91.1% | LOX IMVI melanoma 97.2% | SK-MEL-28 melanoma 93.2%

Cc1cc(Nc2nc(N3CCN(C)CC3)nc3ccccc23)n[nH]1
active: SNB-75 CNS -15.8%
inactive: DU-145 prostate 88% | K-562 leukemia 57% | MALME-3M melanoma 69% | MDA-MB-231 breast 83.2% | SF-268 CNS 67% | SF-295 CNS 74.4% | SF-539 CNS 76.3% | UACC-257 melanoma 82.9% | M14 melanoma 50.8% | HCT-15 colon 56.5% | HT29 colon 61.5% | SNB-19 CNS 90.8% | PC-3 prostate 71.6% | SK-MEL-5 melanoma 89.9% | UACC-62 melanoma 67.9% | LOX IMVI melanoma 73% | SK-MEL-28 melanoma 68.8%
